# Data as given in PubChem BioAssay (NCATS).
# The source made the active and inactive calls. Calls come from the whole dose curve.
# Test: qHTS drug screen for cell cycle checkpoint inhibitors in PARPi-resistant BRCA-mutant ovarian cancer cell lines. (AID 1963452)
# Conditions: PEO1/OlaR viability, CellTiter-Glo luminescence, 96 h; for Z-AUC: stronger effect = lower value
# Summary of the method: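 PEO1, PEO4 and PEO1/OlaR ovarian cancer cells, 600 per well, exposed 96 h at 37C to a dilution series. Viability read by CellTiter-Glo luminescence, normalized to DMSO and empty wells; activity summarized as Z-AUC.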
# [1] = measured here: PEO1 parental Z-AUC
# Potency is the fitted concentration of half-maximal effect.
SMILES,Z-AUC,Z-AUC [1],Z-AUC (measured here: PEO4 Z-AUC),Potency
O=C(Nc1cccnc1)c1cc(-c2ccnc(F)c2)ccc1OCc1ccccc1,-0.389 (inactive),-0.74,-0.497,
CCOc1cc(C(C)(C)C)ccc1C1=N[C@@](C)(c2ccc(Cl)cc2)[C@@](C)(c2ccc(Cl)cc2)N1C(=O)N1CCN(CC(=O)N2CCOCC2)CC1,-0.291 (inactive),0.35,0.188,
Cc1[nH]c(/C=C2\C(=O)Nc3ccc(S(=O)(=O)N(C)c4cccc(Cl)c4)cc32)c(C)c1C(=O)N1CCN(C)CC1,1.27 (inactive),1.2,1.26,
O=C(NC[C@H](O)CN1CCc2ccccc2C1)c1ccnc(NC2CCC2)c1,-0.571 (inactive),-0.416,-0.212,
CCNC1(C(N)=O)CCN(c2ncnc3c2nc(-c2ccccc2Cl)n3-c2ccc(Cl)cc2)CC1,0.84 (inactive),0.367,0.247,
NCC1CCN(c2nccc(-c3ccc4ccccc4c3)n2)CC1,-1.15 (inactive),0.563,-0.738,
O=C(O)C1=CO[C@@H](O[C@@H]2O[C@H](CO)[C@@H](O)[C@H](O)[C@H]2O)[C@@H]2C(CO)=CC[C@H]12,1.4 (inactive),1.85,1.61,
COc1cc(N2CCC(N3CCN(C)CC3)CC2)ccc1Nc1ncc(Cl)c(Nc2ccccc2P(C)(C)=O)n1,,-1.53,-1.55,0.549 µM (active)
CC(C)S(=O)(=O)c1ccc2nccc(Nc3ccc4scnc4c3)c2c1,-0.9 (inactive),-0.597,-0.874,
COc1cc2ncnc(Nc3ccc(O)c(Br)c3)c2cc1OC,-0.393 (inactive),0.024,-0.318,
Cn1ncc(Cl)c1-c1cc(C(=O)N[C@H](CN)Cc2ccc(F)c(F)c2)sc1Cl,0.188 (inactive),0.381,-0.0194,
CN1CCN(c2ccc(-c3cccc(CN4CCOCC4)c3)cc2NC(=O)c2c[nH]c(=O)cc2C(F)(F)F)CC1,0.777 (inactive),0.269,0.524,
CCn1c(=O)c(-c2ccc(-c3cncs3)cc2Cl)cc2cnc(Nc3ccc(N4CCN(C)CC4)cc3)nc21,-1.32 (inactive),-0.743,-0.961,
CC[C@@H](C)Nc1cc(C(=O)NC2CC3CCC(C2)N3c2ccc(C(=O)C3CC3)cn2)c(C)cc1C(N)=O (some centres not stated),-1.08 (inactive),-1.13,-0.342,
